# Data published in the supplement of paper PMC8047044.
# “And” between values parts separate entries of the source, which are not always exact repeats. Equal entries are not always repeated. Structures can show the parent of a compound that is named as a salt. ± gives the standard deviation of the averaged measurements.
# Test system: Neuro-2a
# Assay: neurite formation score, plate-normalized to DMSO control mean 5.04 (score (0-8 scale)); higher = more or longer neurites
# Settings: 0.1 µM
# Experimental: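 Neuro-2a mouse neuroblastoma cells in PLL-coated 96-well plates were pre-treated for 1 h in DMEM(+) with each kinase inhibitor at 0.1 µM, then switched to serum-free DMEM(-) with inhibitor to induce neurite outgrowth and fixed about 2-3 h later. Three blinded observers scored neurite formation from 0 (no neurites) to 8 (long neurites on almost all cells).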
row,Compound,neurite formation score
1,O=C(c1ccc(Nc2nccc(-c3cc4ccccc4s3)n2)cc1)N1CCC(N2CCCC2)CC1 [IKK-16 (IKK Inhibitor VII)],3.75
2,Oc1cc(O)cc(/C=C/c2ccc(O)c(O)c2)c1 [Piceatannol],4.75
3,Cn1c(Nc2ccc(C(F)(F)F)cc2)nc2cc(Oc3ccnc(-c4ncc(C(F)(F)F)[nH]4)c3)ccc21,4.88
4,CCS(=O)(=O)N1CC(CC#N)(n2cc(-c3ncnc4[nH]ccc34)cn2)C1,4.58
5,Cc1ccc(F)c(NC(=O)Nc2ccc(-c3cccc4[nH]nc(N)c34)cc2)c1 [Linifanib (ABT-869)],3.76
6,CN1CCN(c2ccc(OC(F)(F)F)c(Nc3ncc4c(n3)-c3c(c(C(N)=O)nn3CCO)CC4)c2)CC1,4.42
7,Cc1ccc(NC(=O)c2ccc(CN3CCN(C)CC3)cc2)cc1Nc1nccc(-c2cccnc2)n1 [Imatinib Mesylate (STI571)],4.71
8,Cc1cnc(-c2cnc(NCCNc3ccc(C#N)cn3)nc2-c2ccc(Cl)cc2Cl)[nH]1,4.92 and 4.04
9,Nc1cc(C(F)(F)F)c(-c2cc(N3CCOCC3)nc(N3CCOCC3)n2)cn1,2.71
10,N#Cc1cccc(-c2c[nH]c3ncnc(N4CCOCC4)c23)c1,4.75
11,COc1cc2ncnc(Nc3cccc(Cl)c3F)c2cc1OC(=O)N1CCN(C)C[C@H]1C,4.75
12,CC(C)(O)CC(=O)NCCn1ccc2ncnc(Nc3ccc(Oc4cccc(C(F)(F)F)c4)c(Cl)c3)c21,4.42
13,O=C1C(c2c(O)[nH]c3ccccc23)=Nc2ccccc21 [Indirubin],4.42
14,COc1ccccc1-c1cc(Nc2cccc(CS(N)(=O)=O)c2)ncn1,4.42
15,CCNc1nc(Nc2cc(F)c(C(=O)N3CCOCC3)cc2OC)ncc1C(F)(F)F,3.75
16,CC(C)Nc1cc(-c2c[nH]c(C(=O)N[C@H](CO)c3cccc(Cl)c3)c2)c(Cl)cn1,4.76
17,Nc1ccc(C(=O)Nc2cccc(-c3nc(N4CCOCC4)c4oc5ncccc5c4n3)c2)cn1,4.42
18,CN(C)c1ccc(-c2nc3ncc(Cl)c(N4CCN(CC(=O)Nc5nccs5)CC4)c3[nH]2)cc1,4.09
19,CC(C)(C)c1cc(NC(=O)Nc2ccc(-c3cn4c(n3)sc3cc(OCCN5CCOCC5)ccc34)cc2)no1 [Quizartinib (AC220)],5.21
20,CNC(=O)c1cc(Oc2ccc(NC(=O)Nc3ccc(Cl)c(C(F)(F)F)c3)cc2)ccn1 [Sorafenib],4.71

row,Compound,neurite formation score
1,CCCCCCCCCCCCc1ccc(S(=O)(=O)Nc2nncs2)cc1,5.54
2,NC(=O)c1ncn([C@@H]2O[C@H](CO)[C@@H](O)[C@H]2O)c1N,5.54
3,C[S+]([O-])c1ccc(-c2nc(-c3ccc(F)cc3)c(-c3ccncc3)[nH]2)cc1 (stereo not given),4.88
4,COc1ccc(-c2cnc3c(-c4cccc5ncccc45)cnn3c2)cc1,2.08
5,Cc1c[nH]c(/C=C2\C(=O)Nc3ccccc32)c1CCC(=O)O,5.92
6,O=S(=O)(NCCNC/C=C/c1ccc(Br)cc1)c1cccc2cnccc12,4.75
7,Cc1cc(C(C)Nc2ccccc2)c2nc(N3CCOCC3)cc(=O)n2c1 (stereo not given),3.76
8,"S=C(NCc1ccc2c(c1)OCO2)N1CCN(c2ncnc3c2oc2ccccc23)CC1 [Amuvatinib (MP-470, HPK 56)]",4.92
9,O=C(O)CCC(=O)Nc1ccc(Br)cn1 [Bikinin],1.42
10,Nc1nc(N)c(N=O)c(OCC2CCCCC2)n1,4.71
11,CN1CCN(c2ccc3nc(-c4c(N)c5c(F)cccc5[nH]c4=O)[nH]c3c2)CC1 [Dovitinib Dilactic acid],4.92
12,Cc1ccc(NC(=O)c2ccc(CN3CCN(C)CC3)cc2)cc1Nc1nccc(-c2cccnc2)n1 [Imatinib (STI571)],1.42
13,Cc1nc(Nc2ncc(C(=O)Nc3c(C)cccc3Cl)s2)cc(N2CCN(CCO)CC2)n1,2.38
14,O=C(Nc1nc2cccc(-c3ccc(CN4CCS(=O)(=O)CC4)cc3)n2n1)C1CC1,5 ± 0.35
15,Oc1ccc(-c2nc(-c3ccc(F)cc3)c(-c3ccncc3)[nH]2)cc1,4.71
16,O=C(O)[C@]1(Cc2cccc(Nc3nccs3)n2)CC[C@@H](Oc2cccc(Cl)c2F)CC1,3.92
17,CN1C/C=C/CCOc2cccc(c2)-c2ccnc(n2)Nc2cccc(c2)C1,4.42
18,CS(=O)(=O)c1ccc(-c2cnc(N)c(C(=O)Nc3ccccc3)n2)cc1,3.04
19,Oc1ccc(Nc2nc(-c3ccc(Cl)cc3)cs2)cc1,2.42
20,C=CC(=O)Nc1cccc(Oc2nc(Nc3ccc(N4CCN(C)CC4)cc3OC)ncc2Cl)c1,4.04
